# Data: PubChem BioAssay
# The source made the active and inactive calls.
# Tests used:
# [1] = system: Plasmodium falciparum Sir2 (PF13_0152, Sir2A); assay: pfSir2 binders on small-molecule microarrays, primary screen, biochemical, small-molecule microarray, 635 nm fluorescence (AID 1098); conditions: small-molecule microarray binding, fluorescence 635 nm; higher = more signal;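 note: score merges spot fluorescence intensity with its signal-to-noise ratio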
# [2] = small-molecule microarray binders of probe aDKK1, primary screen, biochemical, biotinylated probe, 635/667 nm fluorescence (AID 1099); conditions: higher = more signal;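 note: score merges 667nm spot fluorescence with signal to noise across triplicate slides; reference of the scale not given here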
# [3] = small-molecule microarray binders of probe aCHRDL2, primary screen, biochemical, biotinylated probe, 635/667 nm fluorescence (AID 1100); conditions: higher = more signal
# [4] = splicing luciferase reporter signal modulators, primary screen, spliceosome inhibition project, cell-based, HEK293, splice +/- reporter (AID 1101); conditions: luminescence, 24 h, higher = more signal, called active from +8 up or from −8 down;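 note: HEK293 cells carrying a splicing-competent luciferase reporter gene; test concentration not given here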
# [5] = target: Fibroblast growth factor 10 (Homo sapiens) (UniProt O15520); assay: FGF10 binders on small-molecule microarrays, primary screen, biochemical, small-molecule microarray, 635 nm fluorescence (AID 1102); conditions: FGF10 binding, fluorescence 635 nm, higher = more signal
# Fibroblast growth factor 10 (Homo sapiens), sequence (O15520 whole entry, looked up): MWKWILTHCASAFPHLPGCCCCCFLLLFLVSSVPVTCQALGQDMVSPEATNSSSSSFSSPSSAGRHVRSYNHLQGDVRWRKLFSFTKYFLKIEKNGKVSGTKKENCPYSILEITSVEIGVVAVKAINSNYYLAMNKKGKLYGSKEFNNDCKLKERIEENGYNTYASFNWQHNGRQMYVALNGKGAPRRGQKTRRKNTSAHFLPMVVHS
# [6] = system: glycogen synthase kinase-3 (GSK3A per assay name; protocol says GSK3B); assay: GSK3 binders on small-molecule microarrays, primary screen, biochemical, small-molecule microarray, 635 nm fluorescence, GSK3A (AID 1103); conditions: small-molecule microarray binding, fluorescence 635 nm; higher = more signal; note: the record names both GSK3A and GSK3B
# [7] = target: Epidermal growth factor receptor (Homo sapiens) (UniProt P00533); assay: EGFR binders on small-molecule microarrays, primary screen, biochemical, small-molecule microarray, 635 nm fluorescence (AID 1104); conditions: EGFR binding, higher = more signal;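 note: score merges 667 nm emission intensity with spot signal to noise over triplicate slides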
# Epidermal growth factor receptor (Homo sapiens), sequence (P00533 whole entry, looked up): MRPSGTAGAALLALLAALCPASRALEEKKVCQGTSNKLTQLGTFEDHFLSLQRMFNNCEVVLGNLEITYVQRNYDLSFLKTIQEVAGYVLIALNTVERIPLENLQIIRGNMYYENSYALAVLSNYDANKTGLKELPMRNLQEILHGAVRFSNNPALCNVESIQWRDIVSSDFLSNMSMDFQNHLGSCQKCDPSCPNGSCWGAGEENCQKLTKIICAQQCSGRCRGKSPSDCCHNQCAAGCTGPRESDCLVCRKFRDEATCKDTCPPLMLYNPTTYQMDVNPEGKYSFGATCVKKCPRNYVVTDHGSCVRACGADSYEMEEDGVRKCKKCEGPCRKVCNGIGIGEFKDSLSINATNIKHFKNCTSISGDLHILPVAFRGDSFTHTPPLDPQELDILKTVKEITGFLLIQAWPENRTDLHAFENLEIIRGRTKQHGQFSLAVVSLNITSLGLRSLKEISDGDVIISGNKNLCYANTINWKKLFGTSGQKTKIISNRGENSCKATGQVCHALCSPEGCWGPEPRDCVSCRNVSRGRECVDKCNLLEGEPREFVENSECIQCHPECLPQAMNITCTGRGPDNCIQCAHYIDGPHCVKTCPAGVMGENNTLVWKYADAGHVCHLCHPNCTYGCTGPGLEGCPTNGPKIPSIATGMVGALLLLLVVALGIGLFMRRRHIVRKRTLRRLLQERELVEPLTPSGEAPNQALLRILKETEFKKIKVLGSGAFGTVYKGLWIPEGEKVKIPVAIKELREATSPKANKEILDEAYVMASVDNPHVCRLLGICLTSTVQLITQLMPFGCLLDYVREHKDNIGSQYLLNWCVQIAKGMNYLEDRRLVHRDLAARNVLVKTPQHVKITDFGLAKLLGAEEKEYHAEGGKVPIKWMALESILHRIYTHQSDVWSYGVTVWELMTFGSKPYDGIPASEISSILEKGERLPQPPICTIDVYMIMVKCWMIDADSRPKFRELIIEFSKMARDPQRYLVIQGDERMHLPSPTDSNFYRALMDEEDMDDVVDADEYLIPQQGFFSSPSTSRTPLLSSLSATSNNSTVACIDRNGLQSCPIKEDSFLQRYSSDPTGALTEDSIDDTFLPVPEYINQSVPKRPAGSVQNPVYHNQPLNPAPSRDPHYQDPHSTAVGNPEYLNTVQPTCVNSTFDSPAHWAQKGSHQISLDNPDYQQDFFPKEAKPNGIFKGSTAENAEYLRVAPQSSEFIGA
# [8] = target: Follistatin-related protein 3 (Homo sapiens) (UniProt O95633); assay: FSTL3 binders on small-molecule microarrays, primary screen, biochemical, small-molecule microarray, 635 nm fluorescence (AID 1105); conditions: FSTL3 binding, higher = more signal;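 note: score merges emission near 667 nm and signal to noise per printed spot across three slides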
# Follistatin-related protein 3 (Homo sapiens), sequence (O95633 whole entry, looked up): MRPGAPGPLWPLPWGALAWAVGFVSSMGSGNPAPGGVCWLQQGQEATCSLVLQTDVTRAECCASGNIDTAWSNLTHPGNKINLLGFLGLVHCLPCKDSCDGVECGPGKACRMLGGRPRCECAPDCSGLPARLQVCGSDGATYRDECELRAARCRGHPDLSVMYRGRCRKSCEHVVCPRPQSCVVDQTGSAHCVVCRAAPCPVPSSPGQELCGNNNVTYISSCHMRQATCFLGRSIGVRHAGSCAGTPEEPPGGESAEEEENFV
# [9] = target: Dickkopf-related protein 1 (Homo sapiens) (UniProt O94907); assay: DKK1 binders on small-molecule microarrays, primary screen, biochemical, small-molecule microarray, 635 nm fluorescence scan (AID 1106); conditions: DKK1 binding, higher = more signal;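 note: score merges emission near 667 nm with signal to noise over three replicate slides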
# Dickkopf-related protein 1 (Homo sapiens), sequence (O94907 whole entry, looked up): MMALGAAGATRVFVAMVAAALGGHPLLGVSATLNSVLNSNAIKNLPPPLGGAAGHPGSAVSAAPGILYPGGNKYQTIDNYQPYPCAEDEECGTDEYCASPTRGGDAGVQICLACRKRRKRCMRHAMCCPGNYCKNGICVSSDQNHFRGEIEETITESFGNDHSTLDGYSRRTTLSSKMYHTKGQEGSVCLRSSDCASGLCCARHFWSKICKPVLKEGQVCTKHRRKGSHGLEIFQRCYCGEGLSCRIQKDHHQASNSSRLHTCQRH
# [10] = system: Inhibin beta A chain (activin A); assay: INHBA (activin A) binders on microarrays, primary screen, biochemical, small-molecule microarray, 635 nm fluorescence scan (AID 1107); conditions: small-molecule microarray binding, higher = more signal;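 note: mouse activin A protein probed at 4.33 µg/mL on printed slides; score merges bound-protein fluorescence near 667 nm with spot signal-to-noise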
SMILES,composite z-score [1],composite z-score [2],composite z-score [3],z-score [4],composite z-score [5],composite z-score [6],composite z-score [7],composite z-score [8],composite z-score [9],composite z-score [10]
C=C(CCCC)/C(=C/C[C@@H](OC(=O)c1ccncc1)c1cccc(OCCO)c1)c1cnc2ccccc2c1,0.148,0.11,0.563,-0.562 (inactive),1.52,0.667,1.27,1.56,0.895,1.67
O=C(O)[C@]1(Cc2ccccc2)N=C(c2ccc(OCCCO)cc2)O[C@@H]1c1ccccc1,0.122,0.568,0.926,0.771 (inactive),-0.74,-1.23,-0.856,-1.07,-1.16,0.848
C=CCNC(=O)[C@H]1[C@@H]2C(=O)O[C@@H](c3ccccc3)[C@@H](c3ccccc3)N2[C@@H](c2ccccc2OCCO)[C@]12C(=O)N(C(=O)OCCOC)c1ccc(C#CC3=CCCCC3)cc12,1.39,0.683,0.521,-1.85 (inactive),0.996,1.22,0.69,1.32,1.11,1.41
CCOC(=O)C1=C[C@@H](c2ccccc2)N(S(=O)(=O)c2ccc(C)cc2)[C@H]1c1cccc(Cl)c1,0.937,1.09,1.17,-0.355 (inactive),0.839,1.27,0.448,1.17,-0.0943,-0.249
NC(=O)N1C(=O)C2C(C1=O)C1C=C(c3ccc(CO)cc3)C2C(C2CC2)N1Cc1sc2ccccc2c1Cl (stereo not given),0.834,-0.0675,0.102,-0.72 (inactive),1.25,1.12,0.553,1.21,0.307,-0.115
C=C1C2CC3C(=C4C(CO[C@@H]4[C@H]4CCCN4S(=O)(=O)c4ccccc4[N+](=O)[O-])C4C(=O)N(C)C(=O)C34)CC2C(=O)N1C (stereo not given in full),0.201,-0.2,-0.427,0.194 (inactive),0.475,0.0168,-0.0553,0.157,0.298,0.689
O=C(N1CCCCC1)[C@@]1(Cc2ccccc2)COC(c2ccc(OCCCO)cc2)=N1,1.48,1.11,1.25,0.419 (inactive),1.44,0.705,-0.153,0.12,-0.275,0.691
CO[C@H]1O[C@H](CO)[C@@H](OC(=O)c2ccc(Br)cc2)[C@@H]2OC(=O)[C@@H](Cc3ccc4ccccc4c3)C/C=C/C[C@H](Cc3ccc4ccccc4c3)C(=O)O[C@@H]12,0.995,0.463,0.769,-0.83 (inactive),0.429,0.548,-0.567,0.323,-0.54,0.588
COC(=O)C1(Cc2ccccc2)C=C2C(=C(C(C)C)C(=O)C2C)CN1 (stereo not given),-1.21,1.34,1.36,1.62 (inactive),-0.713,-1.51,-0.449,-0.482,-1.41,1.35
CCOC(=O)[C@H]1C/C=C/C[C@H](C(=O)OCC)C(=O)O[C@H]2[C@@H](OC)O[C@H](CO)[C@@H](OC(=O)CCc3ccccc3)[C@@H]2OC1=O,0.254,-0.41,0.128,-0.389 (inactive),-0.785,-1.46,-0.741,-1.53,-0.315,0.334
COC(=O)[C@@]1(Cc2ccccc2)[C@H]2c3cc(C(=O)N4CCCC4)n(Cc4ccsc4Br)c3C[C@H]2CN1C(=O)c1ccccc1,0.31,1.13,1.37,-1.31 (inactive),0.832,0.572,-0.105,0.906,-0.825,0.748
C[C@H]1ON(c2ccc(C(=O)OC(C)(C)C)cc2)[C@@H](c2ccc(O)cc2)[C@@H]1C(=O)N1C(=O)OC[C@@H]1c1ccccc1,1.12,-0.0999,-0.232,0.242 (inactive),0.994,1.28,0.554,1.16,0.624,-0.0428
C=CC1c2cc(O)c(OC)cc2CCN1Cc1sc2ccccc2c1Cl (stereo not given),1.29,0.284,1.25,-1.4 (inactive),0.504,0.112,-0.163,0.847,0.153,1.55
C[C@@H](OCc1ccccc1)C1NC(=O)[C@@]23C(=O)N[C@@H](Cc4ccccc4)C2[C@H](C)[C@@]2(C)O[C@H]2C3/C=C/C/C=C\CNC(=O)CNC1=O (stereo not given in full),1.4,-0.354,-0.217,0.848 (inactive),-0.389,-0.764,-0.497,-0.467,-0.166,1.57
CC(=O)n1cc(C(O)C2C=CC3C(=O)N(c4ccccc4)C(=O)C3N2Nc2ccccc2)c2ccccc21 (stereo not given),0.454,1.81,1.52,-1.22 (inactive),0.833,-0.669,0.444,1.19,0.325,1.93
CC(C)N1C(=O)[C@@]2(c3ccc([N+](=O)[O-])cc3)CC(=O)N(C3CCCCC3)[C@@H]2c2ccc(CO)cc21,0.29,-0.227,-0.173,0.403 (inactive),0.269,0.172,-0.137,0.656,0.501,0.859
COc1ccc([Si](C)(C)[C@H]2[C@H](CC(=O)N3Cc4ccccc4C[C@H]3CO)O[C@@]3(C(=O)N(Cc4cccc(N5CCCCC5=O)c4)c4ccccc43)[C@@H]2C)cc1,1.2,-0.205,-0.181,-0.519 (inactive),1.14,0.262,0.795,1.27,1.12,0.94
CC(C)(C)OC(=O)CC[C@]1(C(=O)O)N=C(c2ccc(OCCCO)cc2)O[C@H]1c1ccccc1,1.14,0.191,0.542,-1.32 (inactive),-0.272,-0.406,-0.329,-0.121,-0.517,0.734
Cc1ccc(S[C@]2(C(=O)NC(C)C)CC(=O)N(C3Cc4ccccc4C3)[C@@H]2c2ccc(CO)cc2I)cc1,0.944,-0.253,-0.398,-1.44 (inactive),-0.651,0.1,-0.922,-1.13,-1.18,-0.696
C=CCOC(=O)[C@H]1[C@@H]2C(=O)O[C@@H](c3ccccc3)[C@@H](c3ccccc3)N2[C@@H](c2ccc(OCCOC(=O)[C@H]3C[C@H]4C(=O)N[C@@H](Cc5ccccc5)C(=O)N4[C@H]3c3ccc(O)cc3)cc2)[C@]12C(=O)Nc1ccc(I)cc12,1.34,-0.188,-0.485,0.354 (inactive),1.26,0.98,0.625,1.46,1.27,0.0385
C=CC[C@@]1(C(=O)O)N=C(c2ccc(OCCCO)cc2)O[C@@H]1c1ccccc1,1.96,-0.2,0.584,-0.701 (inactive),-0.21,1.06,-1.9,-1.15,-0.659,-0.361
COC(=O)Cn1c(C(=O)N2CCCC2)cc2c1C[C@H]1CN(C(=O)c3ccccc3)[C@@](Cc3ccc(F)cc3)(C(=O)OC)[C@@H]21,0.643,0.222,-0.0982,-1.13 (inactive),-0.134,-0.576,0.588,0.412,-0.181,0.675
O=C(CS)NCCCCCCNC(=O)[C@H]1C[C@H]2C(=O)N[C@@H](Cc3ccccc3)C(=O)N2[C@H]1c1cccc(OCCO)c1,1.62,-0.0581,0.232,0.479 (inactive),1.51,1.25,1.39,1.52,1.34,0.68
C[N+](C)(C)CCCC[C@@H]1NC(=O)[C@@H]2C[C@H](C(=O)O)[C@H](c3ccc(O)cc3)N2C1=O,-0.72,0.0476,0.937,0.116 (inactive),-1.57,-1.32,-1.04,0.0994,-0.0081,0.614
COc1c(C)cc(-c2cc3c(c(-c4ccccc4)n2)[Si](C(C)C)(C(C)C)OC3)cc1C,0.0039,0.068,-0.676,-0.0426 (inactive),-0.216,-0.39,0.186,-0.355,0.189,1.08
CCOc1cc(C(O)C2C=CC3C(=O)N(C)C(=O)C3N2N2CCCCC2)ccc1O (stereo not given),1.56,0.637,0.101,0.377 (inactive),0.264,-0.37,0.287,0.276,0.164,0.898
COc1ccc([Si](C)(C)[C@H]2[C@H](CCn3cc([C@H](O)c4ccccc4)nn3)O[C@@]3(C(=O)N(Cc4ccc(N5CCC5=O)cc4)c4ccccc43)[C@@H]2C)cc1,0.995,-0.185,-0.403,0.0121 (inactive),0.865,0.365,0.631,0.855,0.527,0.862
[N-]=[N+]=NCc1ccccc1C[C@@]1(C(=O)NCCN2CCOCC2)N=C(c2ccc(OCCCO)cc2)O[C@@H]1c1ccccc1N=[N+]=[N-],1.15,0.75,0.45,-1.7 (inactive),0.778,1.08,0.283,0.325,-0.194,0.822
CC(C)C(=C=CC[C@H](O)c1ccc(OCCO)cc1)C[C@H](O)c1cc(Cl)cc(Cl)c1O,0.631,-0.0017,-0.249,-0.492 (inactive),0.893,0.741,0.122,0.699,-0.0061,0.707
